# Rows were chosen to be rich in hits. Some 3.8% of all compounds tested hit in one or more screens of this group.
# PLK1 PBD inh – PLK1 (human) polo-box domain binding inhibition; P53350; Plk1 PBD binding of FITC phosphopeptide, fluorescence polarization; Potency, µM, without a hit: max response, negative = inhibition, usual class: inhibitors; hit rate 2.8% among 360,000; AID 720504; also: potency is read from the fitted curve at half-maximal effect; series mostly up to about 57 µM; % is scaled to controls: 0 for no effect and ±100 for the full control effect; nearly all actives have a fitted effect of over 65% in size
# KCNH2 3.1 inh – KCNH2 3.1 (human) potassium channel inhibition. hit rate 0.95% among 340,000. activity change, % (tested at about 1.8 µM). U2OS KCNH2 3.1, thallium flux FluxOr; stronger effect = lower value;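 active = maximum activity change below -70%; inconclusive = maximum activity change from -70% to -50%; inactive = maximum activity change above -50%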;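 also: thallium influx rate constant from kinetic fluorescence after stimulation buffer; % is scaled to controls: 0 for no effect and ±100 for the full control effect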
#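 FluxOr-based Tl+ influx in U2OS cells transduced with KCNH2 3.1 virus; rate constants normalized to DMSO controls.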
# CBFb RUNX1 block – blocks binding between human CBF-beta and RUNX1; Potency, µM (titrated, usually from 59.8 µM), inactives show at the highest dose activity, negative = inhibition, most hits filed as inhibitors; 230,000 tested, under 10 active; Q01196+Q13951; AlphaScreen CBFb-His/RUNX1-biotin binding, biochemical; also: % of control where 0% means no effect
#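 Compounds were screened at multiple concentrations against a preformed CBF-beta(His)/RUNX1(biotin) complex (30 nM of each) for 15 min at room temperature, followed by 90 min with nickel and streptavidin beads and AlphaScreen reading.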
# MBNL1-CUG inh – MBNL1-poly(CUG) RNA binding inhibition; Potency, µM (titrated, usually from 57.5 µM), for inactives: at the top dose activity change, negative = inhibition, most hits filed as inhibitors; TR-FRET MBNL1-His/biotin-(CUG)12 binding, 665/545 ratio; hit rate 0.036% among 280,000; Q9NR56; active = well fitted inhibition curve with a large enough effect in the signal ratio, with a control signal flat, not every such curve was filed as active; inconclusive = small, poorly fitted or top-dose-only effect, or effect the other way, or a change in a side signal; inactive = no such curve, though single readings can be large or run the other way; the % refers to the signal ratio; also: potency is read from the fitted curve at half-maximal effect; % is scaled to controls: 0 for no effect and ±100 for the full control effect
#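 His-tagged MBNL1 binding to biotinylated (CUG)12 RNA was measured by TR-FRET using terbium anti-His antibody (0.055 ng/ul final) and streptavidin-XL665 (5 nM final). Compounds were titrated 92 nM to 58 uM; 60 min at room temperature.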
# KCNH2 WT inh – blocks the wildtype human KCNH2 potassium channel; Q12809; U2OS, BacMam KCNH2, thallium flux FluxOr; stronger effect = lower value; activity change, % at 1.84 µM; hit rate 0.37% among 340,000; AID 720551;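 active = maximum activity change below -70%; inconclusive = maximum activity change between -70% and -50%; inactive = maximum activity change above -50%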; also: % is scaled to controls: 0 for no effect and ±100 for the full control effect
#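 U2OS cells were transduced with wild-type KCNH2 virus (2.03 x 10^8 / mL) for 4 h at room temperature, then cultured overnight at 37 C. Thallium flux was read with FluxOr dye. Rate constants were normalized to DMSO controls.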
# VDR inh – blocks the human vitamin D receptor; P11473; VDR-SRC2-3 peptide fluorescence polarization, 2 h; Potency, µM, inactives show max response, negative = inhibition, usual class: inhibitors; hit rate 0.93% among 400,000; AID 504847; also: potency is read from the fitted curve at half-maximal effect; % is scaled to controls: 0 for no effect and ±100 for the full control effect
# Target sequence (P11473 whole entry, looked up): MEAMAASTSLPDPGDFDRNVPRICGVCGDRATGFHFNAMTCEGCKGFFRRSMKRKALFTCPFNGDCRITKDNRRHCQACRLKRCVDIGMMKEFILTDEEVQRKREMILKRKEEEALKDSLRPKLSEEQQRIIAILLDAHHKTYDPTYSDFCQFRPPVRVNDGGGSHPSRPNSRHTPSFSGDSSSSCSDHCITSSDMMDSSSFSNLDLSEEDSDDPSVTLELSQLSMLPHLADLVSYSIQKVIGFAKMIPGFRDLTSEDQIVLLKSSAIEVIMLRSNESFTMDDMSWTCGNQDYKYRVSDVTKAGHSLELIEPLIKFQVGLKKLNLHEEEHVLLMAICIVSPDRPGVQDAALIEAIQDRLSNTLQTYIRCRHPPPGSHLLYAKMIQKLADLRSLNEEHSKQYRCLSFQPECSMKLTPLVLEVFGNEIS
#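 Reagent solutions, kept cold and dark, are dispensed first; compounds are then pinned in at 23 nl, plates briefly spun, and incubated 2 h at ambient temperature. Inhibition of VDR–SRC2-3 peptide binding is read by fluorescence polarization.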
# Starred values were filed as active, the others as inactive; u = inconclusive; x = no result shown; ! = not confirmed by another sample. Unless noted, calls follow the shape of the dose curve; as a rule, active = well fitted curve in the direction sought with a large enough effect; inconclusive = small, poorly fitted or top-dose-only effect, or another doubt; inactive = no such curve, though single readings can be large; an effect the other way counts as inactive or inconclusive.
SMILES,PLK1 PBD inh,KCNH2 3.1 inh,CBFb RUNX1 block,MBNL1-CUG inh,KCNH2 WT inh,VDR inh
C=CC[n+]1c(C)csc1Nc1ccc(C(=O)O)cc1,-13%,-79*,0%,2%,x,3%
O=C(C1COc2ccccc2O1)N1CCN(c2ccc([N+](=O)[O-])cc2)CC1 (stereo unspecified),-23%,-73*,x,x,3,-14%
COc1ccc(C2=NN(C(=O)CCC(=O)O)C(c3ccc(OC)cc3)C2)cc1 (stereo unspecified),-1%,4,x,18%,2,9%
COc1ccc(C(=O)c2ccc(OC)c(OC)c2)cc1OC,0%,-19,3%,11%,5,2%
Cc1ccc(NC(=O)CSc2nc3ccccc3c(=O)n2CCCN2CCCCC2)cc1Cl,-6%,-74*,9%,-1%,-15,7%
Cc1ccc(S(=O)(=O)C(CNS(=O)(=O)c2ccc(F)c(C)c2)c2cccs2)cc1 (stereo unspecified),x,x,x,x,x,-1%
Cc1ccc2oc(C(=O)NCC(c3ccc(Cl)cc3)N3CCOCC3)c(C)c2c1 (stereo unspecified),x,x,x,x,x,16%
COc1ccc(/C=C/C(=O)Nc2nc(C)cc(C)n2)cc1OC,30µM*,9,-3%,u,1,-19%
Cn1c(N)c(C(=O)Nc2ccc3ccccc3c2)sc1=S,u,-2,1%,-1%,8,-25%
Cc1ccc(C(=O)Nc2ccccc2C(=O)O)cc1S(=O)(=O)NC1CCCCC1,-22%,-71*,x,-9%,7,-21%
Cn1nc(-c2cccnc2)nc2c(=O)n(C)c(=O)nc1-2,x,x,x,x,x,-8%
COc1ccc(NC2=C(Cl)C(=O)N(CCc3ccccc3)C2=O)cc1,9.5µM*,-18,-5%,13%,-1,u
COc1cc(-c2nn3c(Cc4ccccc4)nnc3s2)cc(OC)c1OC,27µM*,-4,7%,16%,0,-15%
CCCCCCCNC(=O)C1(CC2CC(c3cccc(Br)c3)=NO2)CCNCC1 (stereo unspecified),-4%,-77*,x,-5%,-8,-7%
COc1ccc(C(CCNCc2ccc(OC(C)C)cc2)c2ccccc2OC)cc1 (stereo unspecified),u,-90*,x,-8%,-88*,-26%
O=C(c1cc(COc2ccc(F)cc2Cl)on1)N1CCCCCC1,4%,-3,x,-7%,-30,-10%
CCCC1=NN2C(=N)/C(=C\c3cc(C)n(Cc4ccccc4)c3C)C(=O)N=C2S1,u,-21,-6%,8%,1,-1%
Oc1cccc(/C=N/NC(=S)Nc2cccnc2)c1O,0%,22,x,x,-2,0%
CCOC(=O)c1cc(-c2ccc(F)cc2)n(CCC(=O)Nc2nc3ccc(OC)cc3s2)c1C,x,x,x,x,x,-2%
Cc1cc(NC(=O)c2ccc(F)cc2)n(CCOC(=O)c2ccc(F)cc2)n1,0%,1,-4%,-2%,6,-23%
COc1cccc(NC(=O)CSC2=Nc3ccccc3C3=NC(CCC(=O)NC4CCCCC4)C(=O)N23)c1 (stereo unspecified),x,x,x,x,x,4%
C[C@@]12CCC=C[C@H]1[C@H](c1ccccc1Br)N(Cc1ccccc1)C2=O,-20%,8,7%,x,-4,50µM*!
O=[N+]([O-])c1cc([N+](=O)[O-])c2c(=Nc3ccccc3)n(-c3ccccc3)n(O)c2c1,6µM*,0,u,u,0,u
COc1ccccc1N1C(=O)C(Cl)=C(Nc2ccccc2O)C1=O,6.7µM*,16,-22%,u,6,u
COc1ccc2c(CNC3CCCCCC3)c(C(=O)O)n(Cc3ccc(C)cc3)c2c1,x,x,x,x,x,2%
SMILES,PLK1 PBD inh,KCNH2 3.1 inh,CBFb RUNX1 block,MBNL1-CUG inh,KCNH2 WT inh,VDR inh
O=C(/C=C/c1ccc(N2CCCCC2)c([N+](=O)[O-])c1)c1ccc(O)cc1,-7%,-9,u,2%,-13,u
Nc1ccc(N)c(C(=O)O)c1,24µM*,7,x,u,-3,u
CCCCCCC(=O)Nc1c2c(nc3ccccc13)N(C)CC2,-13%,-95*,-3%,-3%,-101*,-14%
COc1ccc2[nH]c3c(c2c1)CCN1C(=O)C(CC(=O)NCc2ccc(OC)c(OC)c2)C[C@H](C(=O)N2CCOCC2)[C@@]31C (stereo partly specified),27µM*,-8,x,x,6,-17%
CC[C@@H](C)[C@H](NC(=O)OC(C)(C)C)c1nnc(S(=O)(=O)Cc2cc(C)ccc2C)o1,6µM*,-6,9%,11%,30,11µM*
Cc1cc(C)cc(OCC(=O)Nc2nc(-c3cccnc3)cs2)c1,12µM*,-26,x,5%,-8,u

# Compound activity deposited in PubChem by National Center for Advancing Translational Sciences (NCATS).
